Screening data from PubChem BioAssay.
Rows were chosen to be rich in hits. Some 12% of all compounds tested hit in one or more screens of this group.
Pf growth 48h = inhibits P. falciparum growth in the first generation, 48 h | Potency, µM (series often up to 28.7 µM), most hits filed as inhibitors | AID 504832 | 5.9% of 310,000 active | P. falciparum luciferase growth in erythrocytes, 48 h
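In quantitative HTS format, infected erythrocytes bearing luciferase-reporter parasites were treated for a single generation at 37 C. Luminescence after adding detection reagent served as the growth measure.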
Pf growth 96h = inhibits malaria parasite growth, 96 h | P. falciparum luciferase reporter growth, 96 h | Potency, µM (series often up to 28.7 µM), actives largely listed as inhibitors | 6.9% of 320,000 active | AID 504834
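Erythrocytes infected with luciferase-expressing P. falciparum were dispensed at 2% hematocrit and 0.05% parasitemia (final), then incubated with compounds 96 hours at 37 C in 5% CO2. Luminescence after detection reagent addition reported growth.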
SARS PLP yeast = blocks SARS-CoV papain-like protease in a yeast assay; AID 485353; Potency, µM (doses to about 32.9 µM), actives largely listed as activators; 0.19% of 330,000 active; S. cerevisiae expressing SARS-CoV PLpro, growth rescue; calls by dose curve; further: nearly all actives have a fitted effect of over 55% in size
Sm TGR block = S. mansoni TGR enzyme inhibition. Q962Y6. purified TGR, DTNB reduction, TNB absorbance 405 nm. Potency, µM (series often up to 114 µM), hits mostly inhibitors. 3% of 360,000 active; further: nearly all actives have a fitted effect of over 60% in size
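Kinetic colorimetric format: TGR-catalysed, NADPH-driven DTNB reduction monitored via TNB absorbance. Enzyme dispensed at 20 nM; compound exposure 15 min at room temperature before reaction start.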
Numbers stand for hits; - = inactive; ? = inconclusive; . = not tested or not shown. Unless noted, the call rests on the fitted dose curve; in most records, active means well fitted curve in the direction sought with a large enough effect; inconclusive means small, poorly fitted or top-dose-only effect, or another doubt; inactive means no such curve, though single readings can be large; an effect the other way counts as inactive or inconclusive.

SMILES	Pf growth 48h	Pf growth 96h	SARS PLP yeast	Sm TGR block
Cc1ccc(NP(=O)(c2ccccc2)c2nc3ccccc3s2)cc1 (centres undefined)	-	-	-	15.8µM
CN(C)N(C(=O)c1cc(-c2cccs2)nn1-c1ccccc1)C1CCS(=O)(=O)C1 (centres undefined)	?	5.2µM	-	-
CCN(CCO)c1ccc(NC(=S)Nc2cccc(S(=O)(=O)N(C)C)c2)cc1	-	?	-	40µM
Cc1ccccc1C(=O)N1CCCN(C(=O)c2ccccc2C)CC1	-	?	-	-
CCOC(=O)c1ccc(NC(=O)Cc2coc3cc(C)cc(C)c23)cc1	.	.	.	-
CCN1C(=O)[C@H]2[C@@H](c3ccc(-c4ccc(F)cc4)cc3)N[C@@](C)(C(=O)OC)[C@H]2C1=O	.	.	-	.
CCOc1ccccc1C1CC(=O)Nc2cc(C)c(C)cc21 (centres undefined)	-	12µM	-	-
CSc1ccc(/C=C(\NC(=O)c2ccco2)C(=O)N2CCCCC2)cc1	-	-	-	-
CCOC(=O)C1CCN(C(=O)c2cc3c(OC)c(OC)c(OC)cc3[nH]2)CC1	-	?	-	-
CCOC(=O)C1=C(Nc2ccccc2)CC(C)(O)C(C(=O)OCC)C1c1ccccc1 (centres undefined)	?	?	-	-
COC(=O)C1C(O)C(C)C(O)C(C)(O)/C=C\C=C(/C)C(=O)Nc2c(C)c(OC(C)=O)c3c(c2O)C(=O)C(C)=C2OCOC(=C23)/C(C)=C/C(C)(O)C(O)C(C)C1O (centres undefined)	2.9µM	?	-	?
Cc1cccc(NC(=O)c2cc([N+](=O)[O-])ccc2NC2CCCCC2)c1	8.28µM	?	-	-
Cc1ccc(CNC(=O)Nc2ccc(F)cc2F)n1C	-	-	-	31.6µM
CN(CC(=O)Nc1ccc(N2CCOCC2)cc1)C(=O)CSc1ccc(F)cc1	?	?	-	-
CCN1CCCC1CNC(=O)c1cc2c(-c3cccc(OC)c3)nn(C)c2s1 (centres undefined)	?	5.9µM	-	-
O=C(CSc1nc2c(c(=O)[nH]1)CCCC2)Nc1cccc(O)c1	.	.	.	-
O=C(Nc1cccc(-c2cccc(Cl)c2)c1)C1CCN(Cc2ccc(CO)o2)CC1	-	?	-	-
COc1cc(NC(=O)c2ccccc2[N+](=O)[O-])ccc1NC(=O)C(C)C	-	9.28µM	-	-
O=C(CCN1C(=O)S/C(=C\c2ccccc2)C1=O)NCCCn1ccnc1	-	-	-	-
CC(C(=O)N1CCc2ccccc21)N1CCc2ccccc2C1 (centres undefined)	?	9.28µM	-	-
COC(=O)c1ccc(CSc2nc3ccccc3c(=O)n2CC(C)C)o1	-	?	-	-
O=C(Cc1cccs1)NC1CC(=O)N(c2ccc(F)cc2)C1 (centres undefined)	.	.	.	-
COc1ccccc1CCNC(=O)CC1C(=O)NCCN1CCCc1ccccc1 (centres undefined)	?	-	-	-
Cc1ccc(/C=N/NC(=O)c2ccco2)cc1	-	-	-	-
O=C(NC(=S)Nc1ccc(NC(=O)c2cccs2)cc1)c1ccco1	1.65µM	?	-	-
SMILES	Pf growth 48h	Pf growth 96h	SARS PLP yeast	Sm TGR block
CC(=O)Oc1c(C)c(OC(C)=O)c2c(c1C(C)=O)OC1CC(=O)C(C(C)=O)=C(O)C21C (centres undefined)	8.3µM	12µM	-	-
CCCN(CCC)c1cc(C)nc2nc(-c3ccc(C(C)(C)C)cc3)nn12	.	.	.	-
O=c1[nH]c(=O)n(Cc2ccccc2)c2nc(-c3ccco3)cc(C(F)(F)F)c12	?	5.9µM	-	?
Cn1cc(/C=C(\NC(=O)c2ccccc2Cl)C(=O)NCCCN2CCOCC2)c2ccccc21	?	10µM	-	-
CCn1cc(Cl)c(C(=O)Nc2ccccc2C(N)=O)n1	-	13.1µM	-	-
Cc1nn(Cc2ccc(Cl)cc2)c(C)c1NC(=O)CSc1nc2c(c(C(F)(F)F)n1)CCc1ccccc1-2	?	4.65µM	-	-
O=C(CSc1nc2ccccc2[nH]1)Nc1ccc(N2CCOCC2)cc1	?	?	-	-
CC(C)(C)[C@H](NC(=O)c1ccc(N)c(Cl)c1)C(=O)N1CCC[C@H]1C(=O)N[C@H](C#N)Cc1nn[nH]n1	?	?	-	?
COc1ccccc1Cn1nnc2c(=O)[nH]c(C3CCN(C(=O)c4ccc(F)cc4)CC3)nc21	11.7µM	-	-	-
Cc1ccc2cc(C(c3nnnn3C(C)(C)C)N3CCCC3)c(=O)[nH]c2c1C (centres undefined)	3.3µM	.	-	?
COCCN(C(=O)COC(=O)/C=C/c1cccc(C(F)(F)F)c1)c1c(N)n(CC(C)C)c(=O)[nH]c1=O	.	.	-	.
CCCn1cnc2scc(-c3ccc(OC)cc3)c2c1=O	-	-	-	-
CCOc1cc(C(=O)N2CCC(CC3CC(c4cccc(Br)c4)=NO3)(C(=O)NCC3CCCCC3)CC2)cc(OCC)c1OCC (centres undefined)	0.37µM	?	-	-
N#CCCN(C(=O)CCl)c1cccc(Cl)c1	?	5.2µM	-	7.1µM
CC(=O)c1ccc2c(c1)C1C=CCC1C(c1ccc(S(=O)(=O)N3CCOCC3)cc1)N2 (centres undefined)	?	-	-	28.2µM
COc1ccccc1NS(=O)(=O)c1ccc(N/N=C/C=C/c2ccccc2[N+](=O)[O-])c([N+](=O)[O-])c1	?	?	-	-
O=C(NCC1CCCN1S(=O)(=O)c1cccs1)C(=O)Nc1ccc(F)cc1F (centres undefined)	-	-	-	-
COc1ccc(-c2ccc(CCC(=O)O)n2-c2ccccc2OC)cc1	-	-	-	11.2µM
O=C(Nc1ccc(Cl)c(S(=O)(=O)N2CCOCC2)c1)c1cccs1	.	.	-	.
COc1cc(C(=O)NCCOc2cc(C)cc(C)c2)c(Br)c(OC)c1OC	-	13.1µM	-	-
COc1cccc(-c2nn(C)c3sc(C(=O)NCc4ccco4)cc23)c1	7.4µM	-	-	-
CC(NC(=O)CCOc1ccccc1)c1ccccc1 (centres undefined)	.	-	-	-
CCOC(=O)c1ccc(NC2c3ccccc3C(=O)N2c2cccnc2)cc1 (centres undefined)	-	?	-	-
CC1CCCCN1C(=O)CSc1c2c(nc3cc(Cl)ccc13)CCCC2 (centres undefined)	.	.	.	-
CC(C)CCN1C(=O)C2(OCCCO2)c2cc(Cl)ccc21	-	?	-	-
SMILES	Pf growth 48h	Pf growth 96h	SARS PLP yeast	Sm TGR block
CCCN1C(=O)/C(=C\c2ccncc2)SC1=Nc1ccccc1	11.7µM	?	-	-
Cc1ccc(-n2ncc3c(=O)n(CC(=O)NC4CCCCC4)cnc32)cc1	-	4.7µM	-	-
CCOC(=O)c1ccc(NC(=O)c2cc3sccc3n2Cc2ccc(Cl)cc2)cc1	.	.	.	-
Cc1nn(Cc2c(Cl)cccc2Cl)c(C)c1NC(=O)c1cc(C(C)C)on1	.	9.3µM	-	-
CCO[C@H]1OC(C(=O)N2CCCCCCC2)=C[C@@H](c2csc3ccccc23)[C@@H]1CCCO	-	?	-	-
COC(=O)c1ccc(Cn2nc(-c3cc(C)ccc3C)ccc2=O)cc1	-	-	-	-
CCOC(=O)N1CCC(N2Cc3cccc(C(=O)Nc4ccc(OC)c(OC)c4)c3C2=O)CC1	.	?	-	-
Cc1c(N(C)S(=O)(=O)c2cccc(C(=O)NC(C)C)c2)c(=O)n(-c2ccccc2)n1C	-	11.7µM	-	-
COc1ccc(OC)c(-c2cc(C(=O)Nc3c(C)nn(Cc4ccc(Cl)cc4)c3C)no2)c1	?	-	-	-
COc1cccc(CNC(=O)c2cc(=O)[nH]c3ccc(S(=O)(=O)N4CCCC4)cc23)c1	.	.	.	-
CCCC[C@@H](CNC)NC[C@H](NCCCCC1CCCCC1)C(C)C	?	1.7µM	-	-
CCOCCCNC(=O)C1CCN(S(=O)(=O)c2cc(Br)cc3c2N(C(=O)CC)CC3)CC1	?	?	-	-
O=C(c1cc2nc(-c3ccco3)cc(C(F)(F)F)n2n1)N1CCN(Cc2ccccc2)CC1	?	.	-	50µM
COc1ccc(CN(C(=O)Nc2cccc(Cl)c2)c2ccccn2)cc1OC	.	.	.	-
